Results as given in PubChem BioAssay.
Activity calls are given as the source filed them. Unless noted, no rule for the calls is given here.

Legend:
[1] = resazurin metabolic signal in HepG2 cells – cell-based, resazurin fluorescence, 24 h, PK04 Diversity Set, profiling panel (AID 1172); details: HepG2 viability, higher = more signal; also: test concentration not given here
[2] = budding yeast growth changes without added modifier – OD600, strain BY4716, 24 h, basal condition, primary screen (AID 1173); details: S. cerevisiae BY4716 growth, OD600, 24 h; higher = more signal, called active from +8 up or from −8 down
[3] = viability profiling in MM1S myeloma cells – cell-based, resazurin fluorescence, basal, 24 h, PK04 Diversity Set, profiling panel (AID 1174); details: higher = more signal, called active from +8 up or from −8 down;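 also: MM1S multiple myeloma cell line; test concentration not given here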
[4] = target: Dihydroorotate dehydrogenase (quinone), mitochondrial (Plasmodium falciparum (isolate 3D7)) (UniProt Q08210); assay: inhibition of P. falciparum DHODH – biochemical, C-terminal His tag, absorbance 600 nm, primary screen (AID 1175); details: PfDHODH enzyme, DCIP absorbance 600 nm; higher = more signal, called active from +8 up or from −8 down;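 also: recombinant parasite enzyme with a five histidine tag at its C terminus; test concentration not given here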
[5] = inhibition of PAO1 biofilm formation – strain PAO1, LB-PBS medium, absorbance 600 nm, primary screen (AID 1176); also: test concentration not given here; details: P. aeruginosa PAO1 growth/biofilm, A600, 12 h; higher = more signal
[6] = growth modulation of vineyard yeast isolate – strain RM11-1a, OD600, basal, 24 h, primary screen (AID 1177);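 also: cultures grown under basal conditions with no added stressor; test concentration not given here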; details: S. cerevisiae RM11-1a growth, OD600, 24 h; higher = more signal, called active from +8 up or from −8 down
[7] = growth of efflux-deficient E. coli DRC39 – strain DRC39, OD650, 24 h, E. coli filamentation inducers, primary screen (AID 1178);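 also: growth measured as culture turbidity by optical density at 650 nm; test concentration not given here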; details: E. coli DRC39 acrAB, higher = more signal, called active from +8 up or from −8 down
[8] = growth of efflux-deficient E. coli DRC39 – strain DRC39, OD650, 48 h, E. coli filamentation inducers, primary screen (AID 1179);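 also: screen aims at cell division blockers that make cells filament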; details: E. coli DRC39 delta-acrAB growth, higher = more signal, called active from +8 up or from −8 down
[9] = viability profiling in RPMI8226 myeloma cells – cell-based, resazurin fluorescence, basal, 24 h, PK04 Diversity Set, profiling panel (AID 1180); details: higher = more signal;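 also: RPMI8826 multiple myeloma cell line at 5000 cells per well; test concentration not given here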
[10] = target: E3 ubiquitin-protein ligase XIAP (Homo sapiens) (UniProt P98170); assay: small molecules binding XIAP protein – biophysical, small-molecule microarray, fluorescence 635 nm, primary screen (AID 1181); details: higher = more signal;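 also: score merges 667 nm emission and signal to noise over triplicate slides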
Sequence of E3 ubiquitin-protein ligase XIAP (Homo sapiens) (P98170 whole entry, looked up): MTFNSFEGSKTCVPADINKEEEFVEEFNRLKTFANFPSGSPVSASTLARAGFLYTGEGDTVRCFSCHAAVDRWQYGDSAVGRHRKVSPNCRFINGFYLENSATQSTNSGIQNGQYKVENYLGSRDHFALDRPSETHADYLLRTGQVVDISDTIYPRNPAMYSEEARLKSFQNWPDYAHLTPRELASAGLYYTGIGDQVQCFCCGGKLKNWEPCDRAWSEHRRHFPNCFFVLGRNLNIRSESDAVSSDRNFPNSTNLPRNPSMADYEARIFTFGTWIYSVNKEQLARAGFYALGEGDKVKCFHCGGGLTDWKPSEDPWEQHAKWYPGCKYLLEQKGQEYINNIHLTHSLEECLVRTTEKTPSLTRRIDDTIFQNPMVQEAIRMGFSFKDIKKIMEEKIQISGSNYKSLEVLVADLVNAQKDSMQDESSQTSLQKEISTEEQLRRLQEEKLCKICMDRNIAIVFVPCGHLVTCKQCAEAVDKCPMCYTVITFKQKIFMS

Sequence of Dihydroorotate dehydrogenase (quinone), mitochondrial (Plasmodium falciparum (isolate 3D7)) (Q08210 whole entry, looked up): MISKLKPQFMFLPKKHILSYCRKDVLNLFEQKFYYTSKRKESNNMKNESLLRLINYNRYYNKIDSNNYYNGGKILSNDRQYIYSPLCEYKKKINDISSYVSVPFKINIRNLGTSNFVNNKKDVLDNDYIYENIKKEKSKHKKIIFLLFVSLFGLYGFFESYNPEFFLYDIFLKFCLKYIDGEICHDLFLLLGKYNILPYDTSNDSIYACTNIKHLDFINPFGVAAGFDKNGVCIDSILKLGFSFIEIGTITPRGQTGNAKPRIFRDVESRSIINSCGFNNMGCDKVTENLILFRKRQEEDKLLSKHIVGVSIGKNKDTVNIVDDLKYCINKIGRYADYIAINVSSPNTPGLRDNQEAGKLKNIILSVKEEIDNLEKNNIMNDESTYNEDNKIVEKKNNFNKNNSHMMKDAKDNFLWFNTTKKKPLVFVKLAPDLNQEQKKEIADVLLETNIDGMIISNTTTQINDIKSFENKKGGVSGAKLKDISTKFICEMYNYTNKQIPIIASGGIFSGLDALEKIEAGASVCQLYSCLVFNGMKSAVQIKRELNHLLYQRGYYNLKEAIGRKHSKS

Compound | z-score [1] | z-score [2] | z-score [3] | composite z-score [4] | z-score [5] | z-score [6] | z-score [7] | z-score [8] | z-score [9] | composite z-score [10]
O=C(NCCN1CCOCC1)C1N=C(c2ccc(OCCCO)cc2)N(c2ccccc2)O1 (stereo not given) | -0.154 | 0.554 (inactive) | 0.602 (inactive) | 0.301 (inactive) | -0.978 (inactive) | -0.377 (inactive) | 0.149 (inactive) | 0.116 (inactive) | 0.385 | 0.172
CCCCCN1CC=CC23O[C@@H]4C=CCCOC(=O)C4[C@H]2C(=O)N(CCCCCO)[C@@H]3C1=O (stereo not given in full) | 0.476 | 0.388 (inactive) | 0.66 (inactive) | -0.185 (inactive) | -0.304 (inactive) | 0.467 (inactive) | 0.685 (inactive) | 0.67 (inactive) | 0.802 | 0.263
COC(=O)[C@@]1(Cc2ccc(OC)cc2)[C@H]2c3cc(C(=O)N(C)C)n(CCc4ccccn4)c3C[C@H]2CN1C(=O)c1ccccc1 | -1.31 | 2.55 (inactive) | -2.34 (inactive) | -0.0595 (inactive) | 0.908 (inactive) | 1.51 (inactive) | -1.2 (inactive) | -0.655 (inactive) | -1.93 | 0.264
COC(=O)[C@@]1(CCC(=O)OC(C)(C)C)N=C(c2ccc(OCCCO)cc2)O[C@H]1c1ccccc1N=[N+]=[N-] | -1.15 | 0.381 (inactive) | -6.96 (inactive) | 0.414 (inactive) | 2.78 (inactive) | 1 (inactive) | 0.276 (inactive) | -0.903 (inactive) | -5.04 | 0.168
COc1ccc(CCNC(=O)[C@@]2(Sc3ccc(C)cc3)CC(=O)N(C3Cc4ccccc4C3)[C@@H]2c2ccc(CO)cc2I)cc1 | 0.0641 | -3.1 (inactive) | -2.13 (inactive) | 0.371 (inactive) | -0.171 (inactive) | 1 (inactive) | 0.0559 (inactive) | -0.325 (inactive) | -1.43 | 0.148
C[N+](C)(C)CCCCNC(=O)[C@H]1C[C@H]2C(=O)N3CCC[C@H]3C(=O)N2[C@H]1c1cccc(OCCO)c1 | -2.49 | 1.43 (inactive) | -1.12 (inactive) | -30.8 (active) | 0.628 (inactive) | 0.647 (inactive) | 0.66 (inactive) | 0.629 (inactive) | -0.951 | 0.261
CC(C)c1ccc(NN2C(C(O)c3ccc(B(O)O)cc3)C=CC3C(=O)N(c4ccccc4)C(=O)C32)cc1 (stereo not given) | -1.18 | 0.278 (inactive) | -1.2 (inactive) | -0.388 (inactive) | 1.12 (inactive) | 0.728 (inactive) | -0.329 (inactive) | -0.543 (inactive) | -0.948 | -0.119
COC(=O)C[C@H]1O[C@]2(C(=O)N(C)c3ccccc32)[C@@H](C)[C@@H]1[Si](C)(C)F | 0.951 | -2.55 (inactive) | 1.55 (inactive) | -1.49 (inactive) | 0.908 (inactive) | -2.64 (inactive) | 1.51 (inactive) | 0.847 (inactive) | 2.42 | 0.103
CC1CC/C=C\[C@H]2OC34C=CCN(C(C)(C)C)C(=O)[C@H]3N(CCO)C(=O)[C@@H]4C2C(=O)O1 (stereo not given in full) | 0.488 | -0.68 (inactive) | -0.0542 (inactive) | -0.0848 (inactive) | 0.22 (inactive) | -0.546 (inactive) | -0.344 (inactive) | -0.519 (inactive) | -0.138 | -0.309
O=C1NC(=O)C2C1C=CC(C(O)c1cccs1)N2Nc1ccc(Cl)cc1Cl (stereo not given) | -1.14 | -6.97 (inactive) | -0.597 (inactive) | 0.572 (inactive) | 1.08 (inactive) | 1.45 (inactive) | 0.0751 (inactive) | -0.86 (inactive) | -0.229 | 0.0374
O=C1C[C@@](C(=O)NCC(F)(F)F)(c2ccc([N+](=O)[O-])cc2)[C@@H](c2ccc(CO)cc2I)N1C1CCCCC1 | -0.0199 | -0.805 (inactive) | 0.233 (inactive) | -0.277 (inactive) | 0.609 (inactive) | 0.195 (inactive) | -0.218 (inactive) | -0.182 (inactive) | -0.589 | -0.0172
C=CC1(C(=O)OC)CC=C(C(=O)OC)CC1 (stereo not given) | 0.249 | 0.489 (inactive) | 0.501 (inactive) | -2.11 (inactive) | 0.201 (inactive) | -0.834 (inactive) | -0.233 (inactive) | 1.19 (inactive) | 1.08 | -0.248
C=CCNC(=O)[C@@H]1[C@H]2C(=O)O[C@H](c3ccccc3)[C@H](c3ccccc3)N2[C@H](c2ccc(O)cc2)[C@@]12C(=O)N(C(=O)OCCOC)c1ccc(C#CCNC(N)=O)cc12 | -0.0359 | 0.0215 (inactive) | -0.0272 (inactive) | -1.74 (inactive) | 0.318 (inactive) | -0.586 (inactive) | 0.916 (inactive) | 1.39 (inactive) | 0.302 | -0.17
COCCOC(=O)N1C(=O)[C@@]2(c3ccccc31)[C@H](c1ccc(O)cc1)N1[C@H](c3ccccc3)[C@H](c3ccccc3)OC(=O)[C@H]1[C@@H]2C(=O)Nc1nc2ccccc2s1 | -0.175 | 0.183 (inactive) | -1.1 (inactive) | 0.553 (inactive) | 0.995 (inactive) | 0.941 (inactive) | 0.411 (inactive) | 1.37 (inactive) | -0.456 | -0.02
[N-]=[N+]=Nc1ccccc1[C@@H]1OC(c2ccc(OCCCO)cc2)=N[C@]1(Cc1ccccc1)C(=O)N1CCOCC1 | -0.601 | -0.294 (inactive) | -1.6 (inactive) | 0.291 (inactive) | -0.0279 (inactive) | 0.857 (inactive) | 0.266 (inactive) | -0.412 (inactive) | -1.58 | -0.0062
CCCC[C@@H]1C[C@H]1[C@@H](NC(=O)c1ccccc1)c1ccc(C(=O)OC)cc1 | -0.186 | -1.61 (inactive) | -0.892 (inactive) | -0.265 (inactive) | 0.771 (inactive) | -0.75 (inactive) | -0.986 (inactive) | -0.885 (inactive) | 0.0845 | -0.0143
O=C(c1ccccc1)N1C(=O)[C@]2(COC(c3ccc(OCCCO)cc3)=N2)Cc2ccccc21 | 0.0993 | -1.67 (inactive) | -1.96 (inactive) | 0.201 (inactive) | 0.95 (inactive) | 0.349 (inactive) | 0.107 (inactive) | -0.26 (inactive) | -1.24 | 0.0479
CO[C@H]1O[C@H](CO)[C@@H](OC(=O)Nc2ccccc2)[C@H](OC(=O)Nc2ccccc2)[C@@H]1OC(=O)Nc1ccccc1 | -0.72 | 0.56 (inactive) | -1.73 (inactive) | 0.202 (inactive) | -0.826 (inactive) | 1.22 (inactive) | 0.576 (inactive) | 0.667 (inactive) | -1.15 | 0.178
